About 1,800 (0.62%) of roughly 290,000 compounds were called active. Cut-off read from the data, not from the text of the source: active = inhibition above about 50%; inactive = the rest. The sample as a whole holds a higher share of actives than the screen did.
Assay: NOD2 signaling inhibitors, cell-based, luminescence, uHTS, HEK293 (AID 1566)
Settings: HEK293 NOD2/NF-kB luciferase reporter, at 4 µM, active compounds read high

inhibition, active:
Cc1ccccc1-n1c(SC2CCOC2=O)nnc1-c1ccncc1 (stereo not given) 51.5%
COc1cc(SC)ccc1C(=O)Nc1nc(C)cs1 72.2%
COCc1cc(=O)[nH]c(Nc2nc3ccc(C)cc3o2)n1 62.8%
C=CCc1cccc(/C=N/NC(=O)C[n+]2ccccc2)c1O 53.2%
CCCCN1C=CC(=C2C(=O)c3ccccc3C2=O)C=C1 79.8%
Cc1ccc(-c2cc3c(N=O)c4ccccc4c-3n[nH]2)cc1 70.7%
O=C(N/N=C/c1ccco1)c1cccc(NC(=O)c2ccccc2Cl)c1 50.6%
C=CCc1cccc2cc(C(=O)Nc3ccccc3C(=O)O)c(=O)oc12 62.4%
c1ccc(CNc2ncnc3ccccc23)cc1 55.3%
COc1ccc(CC(=O)Nc2ccc3c(c2)CCC3)cc1OC 53.3%

inhibition, inactive:
O=C(N/N=C/c1ccc([N+](=O)[O-])cc1)c1cc2ccccc2o1 30.1%
Cc1cc(=O)[nH]c2ccc(S(=O)(=O)Nc3ccccc3)cc12 4.4%
COc1ccc(N2C(=O)c3ccccc3NC23CCC(C)CC3)cc1 (stereo not given) -58.1%
CN1/C(=C/C=C(/C#N)C(N)=O)C(C)(C)c2ccccc21 -25.4%
CCCNC(=S)N1CCC(C(=O)c2ccc(OC)cc2)CC1 15.3%
COc1cccc(/C=N/Nc2ccc(S(=O)(=O)O)cc2)c1O 15.4%
Cc1ccccc1S(=O)(=O)Cc1ccc(C(=O)N2CCN(c3ccccc3F)CC2)o1 10.3%
Cc1ccc(NC2CCCN(C(=O)CCn3nccc3C)C2)cc1C (stereo not given) -4%
CCc1ccc(NC(=S)N(Cc2cccnc2)Cc2ccco2)cc1 6.5%
N#CC(c1ccc(Cl)cc1)c1ccc2c(C(F)(F)F)cc(C(F)(F)F)nc2n1 (stereo not given) 44.4%
Cc1cc(/C=C2\SC(=S)NC2=O)c(C)n1-c1cccc(O)c1 -226%
Cc1cccc(N2CCN(C(=O)CCCn3c(=S)[nH]c4cc5c(cc4c3=O)OCO5)CC2)c1C 38.2%
COc1cccc(-c2nc(-c3ccccn3)no2)c1 -16.1%
Cc1cc(NC(=O)CSc2nnc(CNC(=O)c3c(F)cccc3F)o2)no1 -3.4%
O=C(Nc1ccc(Cl)cc1)c1ccc2ncsc2c1 -66.3%
COc1cc2cc(CN(CCc3ccccc3C)C(=S)NCCCN3CCOCC3)c(=O)[nH]c2cc1OC 17.4%
O=C(NCCn1cccn1)c1ccc(OC2CCN(C(=O)C3CC3)CC2)cc1 -27.2%
COC(=O)c1ccc(CC(=O)c2ccc(O)cc2O)o1 43.8%
CC(C)(C(N)=O)N1CCN(c2ncc(C(F)(F)F)cc2Cl)CC1 9.3%
COc1ccccc1OCC(=O)NC1CCCCCC1 10.3%
COc1ccc(C(=O)N2CCC(n3nccc3NC(=O)C3CC3)CC2)c(OC)c1OC 12.7%
Nc1nc(N2CCCCC2)nc2ccccc12 -20.9%
Cc1nc2ccc(NS(=O)(=O)c3ccc(F)cc3)cc2s1 12.4%
CN=c1scc(-c2ccccc2F)n1/N=C/c1ccc(O)c(O)c1O 18.1%
CN(Cc1ccccc1)C(=O)[C@H]1CCC(=O)N1Cc1ccco1 -2.2%
COc1ccc(NC(=O)C(Cl)=C(Cl)Cl)cn1 -25.2%
CCOCCCNC(=O)/C(C#N)=C/c1ccc(C(=O)OC)cc1 15.4%
COc1ccccc1N1CCN(C(=O)CCNS(=O)(=O)c2cc(Br)cnc2N)CC1 21%
O=C(c1ccc(N2CCN(C(=O)c3ccc(F)cc3F)CC2)cc1)c1cccc(F)c1 10.3%
CCOC(=O)C1CCCN(S(=O)(=O)c2ccc(OC)c3ccccc23)C1 (stereo not given) 8.9%
Cn1c(N/N=C/c2cc3ccccc3nc2Cl)nc2ccccc21 -51%
O=C(NC1CCCCC1)C1CN(S(=O)(=O)c2ccccc2)CCN1S(=O)(=O)c1ccccc1 (stereo not given) 20.9%
CCOC(=O)c1nc2sc3c(c2c(=O)[nH]1)CCC(C)C3 (stereo not given) 45.5%
Cc1ncc(CO)c(CNc2ccc(-c3nc4ccccc4[nH]3)cc2)c1O -99.7%
Cc1ccc(NS(=O)(=O)c2c(C)nc3sccn3c2=O)cc1C 12.9%
COc1ccc(/C=N/N2C(=O)CSC2=S)cc1 -23.8%
CCC(=O)Nc1cccc2ccccc12 15.5%
Cc1ccc2nc(NC(=O)COC(=O)c3ccccn3)sc2c1 -25.5%
O=C(Nc1ccc2cn[nH]c2c1)c1ccc(Cl)c(S(=O)(=O)N2CCOCC2)c1 -3.7%
Clc1ccc(C2[C@H]3CN(Cc4ccc(-c5ccccc5)cc4)[C@H](c4ccccc4)C34CC2(c2ccccc2)C4)cn1 (stereo not given in full) 6.2%
Cc1cc(C(=O)CN2CCCCC2)c(C)n1-c1ccc(F)cc1 -23.5%
CCc1oc2ccccc2c1C(=O)CCN1CCCCC1 3.9%
CN(C)S(=O)(=O)c1cccc(NC(=O)c2ccncc2)c1 12.4%
O=C(NCCc1ccccn1)c1ccc(OC2CCN(Cc3ccccn3)CC2)cc1 6.5%
c1ccc(-c2nc(-c3ccccn3)no2)cc1 20.1%
COc1ccc(C(=O)Nc2ccc(NC(=O)c3cnccn3)cn2)cc1 -1.7%
COC(=O)COc1ccc(S(=O)(=O)Nc2cc([N+](=O)[O-])ccc2C)cc1 8.7%
COc1cc(/C=C2\C(=N)N3N=C(S(C)(=O)=O)SC3=NC2=O)cc(OC)c1OCCOc1cccc(C)c1 25.9%
Cc1ccc(COc2ccc(-c3nnco3)cc2)cc1 -78.6%
O=C(COC(=O)C12CC3CC(CC(C3)C1)C2)Nc1nccs1 33.4%
CCc1ccc(NC(=O)CN(C)S(=O)(=O)c2ccc3[nH]c(=O)oc3c2)cc1 9.7%
CCS(=O)(=O)N1CCN(c2ncnc3sc(C)c(C)c23)CC1 18%
CCOC(=O)C1CCN(c2ncnc3c2cnn3-c2ccc(OC)cc2)CC1 23.8%
CCOc1ccccc1/C=N/Nc1ccccc1[N+](=O)[O-] -58%
CNC(=S)N1CCN(c2nc(-c3ccc(Cl)cc3)cs2)CC1 11.2%
COc1ccc(-c2cc(=O)oc3cc(OC(C)C(=O)O)ccc23)cc1 (stereo not given) -5.9%
Cc1ccccc1NC(=O)N1CCCC(c2nc(-c3ccc(F)cc3)no2)C1 (stereo not given) 7.4%
CCc1sc(NC(C)=O)nc1-c1ccccc1 -49.5%
COCCCN=C1NN=C(c2cc(C)n(Cc3ccccc3Cl)c2C)CS1 -30.7%
COc1ccc(C)cc1S(=O)(=O)N(CC(N)=O)Cc1ccccc1 -4.4%
Cc1c(CC(=O)N[C@@H](C)C(=O)O)c(=O)oc2cc3occ(-c4ccccc4)c3cc12 14%
COc1ccc(OCC(=O)Nc2cccc(NC(=O)c3ccco3)c2)cc1 1.8%
Cc1ccc(C(=O)CSc2ncnc3sc4c(c23)CCCC4)cc1 30.2%
Cc1nc2scc(C)n2c(=O)c1S(=O)(=O)NC(C)c1ccccc1 (stereo not given) 20.2%
O=C(CCl)Nc1cccc(Oc2cnccn2)c1 -47.8%
O=C(NCc1ccon1)C1CCC(=O)N(CCc2ccc(Cl)cc2)C1 (stereo not given) 6.3%
Cc1nc2nc(SCc3ccc([N+](=O)[O-])cc3)[nH]c2cc1Br -1%
COc1ccc(NC(=O)c2cc([N+](=O)[O-])ccc2N2CCCC2)cc1 7.4%
COC(=O)N/N=C/c1ccc([N+](=O)[O-])o1 -0.6%
Cn1c(Sc2ccccc2Cl)c(C=O)c2ccccc21 36.9%
CCn1cc([N+](=O)[O-])c(C(=O)Nc2nc(-c3ccc(C)cc3)c(C)s2)n1 3%
CCc1ccc(-c2cc(C)no2)cc1S(=O)(=O)N1CCOc2ccc(C)cc21 16.8%
CC(=O)c1c(C)oc2ccc(OCc3ccccc3)cc12 -10.9%
COc1ccccc1OCc1nnc(SCC(=O)N2CCCC2)o1 4.2%
Cc1csc(N/N=C/c2ccccn2)n1 -60.9%
COc1ccc(N(Cc2cc3cc(OC)ccc3[nH]c2=O)C(=O)c2cccnc2)cc1 29.5%
COc1ccc(N2C(=O)C3C4C=CC(c5ccccc5)(C3C2=O)C2C(=O)N(c3ccc(OC)cc3)C(=O)C42)cc1 (stereo not given) 8%
Cc1nc(SCc2ccccc2)nc2c1CCC2 -57.5%
CCCCCCc1cc2cc(C(N)=O)c(=N)oc2cc1O 1.5%
CC(C)Cc1cc(C(=O)N2CCCC(C(=O)c3cc(F)ccc3F)C2)n(C)n1 (stereo not given) 23.7%
COc1ccc(S(=O)(=O)Nc2nc3ccccc3nc2Nc2ccc3c(c2)OCO3)cc1 25.7%
Cc1oc(-c2ccccc2Cl)nc1CSc1nc2c(c(=O)[nH]1)CCC2 -2%
CC1(C)CC(=O)C=C(N2CCN(C3=CC(=O)CC(C)(C)C3)CC2)C1 -10.7%
COC(=O)CCn1nnc(-c2cccs2)n1 6.8%
C=CCn1c(SCC(=O)Nc2ccc(-c3nc4ccc(C)cc4s3)cc2)nnc1-c1ccccc1 -69.8%

Reference: PubChem BioAssay AID1566 (Sanford-Burnham Center for Chemical Genomics, 2009)
